DT40 TDP1 CPT: DT40-hTDP1 cell growth loss with CPT; Potency, µM (top dose mostly 46.2 µM), usual class: inhibitors; 12% of 420,000 active; chicken DT40 Tdp1-/-;hTDP1 cells + 20 nM CPT, ATP luminescence, 48 h; AID 686979; note: nearly all actives have a fitted effect of over 55% in size
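Cell growth measured by CellTiter-Glo luminescence after a minimum 48 h, 37 C compound exposure with 20 nM CPT in Tdp1-knockout DT40 cells stably expressing hTDP1, seeded 400/well; qHTS titration format.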
TGFb inhibitor: inhibitors of TGF-b signaling. HepG2 CAGA-GFP TGF-b/SMAD3 reporter, GFP fluorescence, 18 h; TGF-beta stimulated, 500 pg/mL final. Potency, µM (doses to about 46.1 µM), usual class: inhibitors. 1.2% of 410,000 active; note: nearly all actives have a fitted effect of over 65% in size
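Smad-responsive CAGA-GFP expression was quantified in HEPG2 cells exposed to compounds and 500 pg/mL final TGF-beta for 18 h at 37 degrees C; unstimulated wells defined full inhibition.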
DT40 TDP1 no CPT: qHTS for Inhibitors of human tyrosyl-DNA phosphodiesterase 1 (TDP1): qHTS in cells in absence of CPT; DT40 Tdp1-/- hTDP1 cells, no CPT, ATP luminescence, 48 h; Potency, µM (doses to about 46.2 µM), hits mostly inhibitors; 15% of 420,000 active; AID 686978, 2013; note: nearly all actives have a fitted effect of over 55% in size
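Cells were dispensed at 400 per well, compounds added by pin tool, plates incubated ≥48 hr at 37 °C, then CellTiter-Glo added for 30 min at room temperature before luminescence reading. Line: DT40 Tdp1-/- complemented with hTDP1; camptothecin omitted.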
ATXN viability: cell viability loss in ATXN counter-screen; Potency, µM (highest dose often 56.7 µM), most hits filed as cytotoxic; 0.49% of 400,000 active; S2 cells (HEK-293 line with an ATXN2-luciferase reporter) viability, CellTiter-Fluor protease fluorescence, 24 h; note: nearly all actives have a fitted effect of over 40% in size
ATXN2 expr inh: reduces ATXN2 reporter expression in HEK-293 cells. HEK-293 ATXN2-luciferase reporter, luminescence, 24 h. Potency, µM (top dose mostly 57 µM), most hits filed as inhibitors. 0.72% of 360,000 active. AID 1745845; note: nearly all actives have a fitted effect of over 55% in size
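ATXN2-luciferase reporter cells (luciferase flanked by upstream and downstream ATXN2 gene portions) were treated 24 h at 37 °C with compounds at up to 57 uM. SteadyGlo luminescence gave expression; GF-AFC fluorescence gave viability.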
HepG2 viability: HepG2 cytotoxicity, counter-screen for TGF-b inhibitors; HepG2 CAGA-GFP viability, ATP luminescence, 18 h; Potency, µM (doses to about 46.1 µM), usual class: cytotoxic; 0.76% of 410,000 active
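HepG2 CAGA-GFP cells (1000/well, DMEM with 1% FBS) received compound, then TGF-beta at 500 pg/mL final, and were incubated 18 hours at 37 degrees C. Viability was read by CellTiter-Glo luminescence. Media-only wells were set as complete cell-killing and DMSO as no toxicity.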
Each line names hits and unclear results; the compound was inactive in the other large screens; ! = a repeat was not active. Shown are actives, neighbours in structure and some others; about 17% of the full set was active somewhere. Calls come from the whole dose curve; as a rule, active = well fitted curve in the direction sought with a large enough effect; inconclusive = small, poorly fitted or top-dose-only effect, or another doubt; inactive = no such curve, though single readings can be large; an effect the other way counts as inactive or inconclusive.

CN1CCN(c2ccc(CNS(=O)(=O)c3ccc(F)cc3Cl)cc2)CC1	DT40 TDP1 CPT 18µM, DT40 TDP1 no CPT inconclusive
O=C(NC1CCCCCC1)c1ccc(-n2cnnc2)cc1	none
Cc1nc(C(F)(F)F)c(C(=O)N/N=C(\N)c2ccccn2)s1	DT40 TDP1 CPT 13µM, DT40 TDP1 no CPT 4.1µM, ATXN viability inconclusive, ATXN2 expr inh inconclusive
CCN(CC)CCNC(=O)c1ccc(NC(=O)c2cccc(-n3cnnn3)c2)cc1	none
CCOc1ccc(CCNC(=O)c2c(C)oc3ncnc(N4CCOCC4)c23)cc1	DT40 TDP1 CPT inconclusive (no result: ATXN viability, ATXN2 expr inh)
CCOc1ccc(C(C)NC(=S)NC2CCCCC2)cc1 (stereo unspecified)	DT40 TDP1 CPT inconclusive, DT40 TDP1 no CPT inconclusive, ATXN viability inconclusive, ATXN2 expr inh inconclusive
COc1cc(CNc2ccc(N3CCOCC3)c(C(=O)O)c2)ccc1OCC(N)=O	none
COc1ccc2c(c1)CC/C(=C/c1ccccn1)C2=O	DT40 TDP1 CPT inconclusive, TGFb inhibitor inconclusive, DT40 TDP1 no CPT inconclusive
Cc1ccccc1C(=O)Nc1cccc(C(=O)OCc2cc(=O)n3c(C)csc3n2)c1	DT40 TDP1 no CPT inconclusive (no result: ATXN viability, ATXN2 expr inh)
N=c1c2c(ncn1Cc1ccco1)Oc1cc(O)ccc1C2c1ccccc1 (stereo unspecified)	DT40 TDP1 CPT 18µM, DT40 TDP1 no CPT inconclusive
CC(C)N(Cc1ccccc1)S(=O)(=O)N(C)C	ATXN viability inconclusive
O=C1CSC(=Nc2cccc(Cl)c2Cl)N1	ATXN viability inconclusive
Cc1ccc2c(c1)N(Cc1cccc(C#N)c1)C=NS2(=O)=O	DT40 TDP1 no CPT inconclusive
CC1CCC2(CC1)NC(=O)N(CC(=O)NC1(C#N)CCCCC1)C2=O (stereo unspecified)	none
C=CCc1cccc(CNc2cnc3ccccc3c2)c1O	DT40 TDP1 CPT 6.5µM, TGFb inhibitor inconclusive, DT40 TDP1 no CPT 10µM, ATXN viability inconclusive (no result: ATXN2 expr inh)
Cc1cc(=O)n(Cc2ccc(Cl)cc2)c2c1c(C)nn2-c1ccccc1	none
CC(C)Cn1cnc2c(N)nc3ccccc3c21	DT40 TDP1 CPT inconclusive, DT40 TDP1 no CPT inconclusive, ATXN2 expr inh 22µM!
COCCNc1nc(Oc2ccc(NC(C)=O)cc2)c2sc(-c3ccccc3)cc2n1	DT40 TDP1 CPT inconclusive, TGFb inhibitor inconclusive, DT40 TDP1 no CPT inconclusive, ATXN viability inconclusive, ATXN2 expr inh inconclusive
CC(Oc1cccc(F)c1)c1ccnc2nc(/N=C/N(C)C)nn12 (stereo unspecified)	DT40 TDP1 CPT inconclusive, DT40 TDP1 no CPT inconclusive
CCNC(=O)C1(C)CCCN(Cc2cc3ccccc3o2)C1 (stereo unspecified)	DT40 TDP1 CPT inconclusive, DT40 TDP1 no CPT inconclusive
C/C(=N\NC(=S)Nc1c(C)cccc1C)c1cc2ccccc2o1	DT40 TDP1 CPT 3.26µM, TGFb inhibitor inconclusive, DT40 TDP1 no CPT 2.06µM (no result: ATXN2 expr inh)
Cc1cnc(C)c(Nc2nc(C(N)CCc3ccccc3)cs2)n1 (stereo unspecified)	DT40 TDP1 CPT 16.4µM, TGFb inhibitor inconclusive, DT40 TDP1 no CPT 18.4µM
CO[C@H]1CN(C)C(=O)c2ccc(NS(=O)(=O)c3ccccc3F)cc2OC[C@H](C)NC[C@@H]1C	none (no result: TGFb inhibitor, ATXN viability, ATXN2 expr inh, HepG2 viability)
CC(O)[C@H]1CN=C(N)N1CC1CCCCC1 (stereo partly specified)	DT40 TDP1 CPT inconclusive
Cc1ccc(NC(=O)C2CCN(S(=O)(=O)c3ccc4c(c3)CCCN4C(=O)C3CCC3)CC2)cc1	DT40 TDP1 CPT 16µM, TGFb inhibitor inconclusive, DT40 TDP1 no CPT inconclusive
COc1ccc(OC)c(-c2nn(-c3ccccc3)cc2C(=O)N2CCc3ccccc3C2)c1	DT40 TDP1 CPT inconclusive, DT40 TDP1 no CPT inconclusive, ATXN viability inconclusive
COc1ccc2[nH]c3c(N4CC(C)OC(C)C4)ncnc3c2c1 (stereo unspecified)	DT40 TDP1 CPT inconclusive, DT40 TDP1 no CPT 15µM
Cc1nccn1C(c1ccccc1)c1ccccc1	DT40 TDP1 CPT inconclusive, DT40 TDP1 no CPT inconclusive
CC1CCN(C(=O)Nc2ccc3nc(-c4ccco4)c(-c4ccco4)nc3c2)CC1	DT40 TDP1 CPT 11.2µM, TGFb inhibitor inconclusive, DT40 TDP1 no CPT inconclusive (no result: ATXN viability, ATXN2 expr inh)
CC(C)(C)Cc1c(-c2ccc(C#N)cc2)nc2c(Cl)cc(C(F)(F)F)cn12	DT40 TDP1 CPT 18µM, TGFb inhibitor inconclusive, DT40 TDP1 no CPT inconclusive, ATXN viability inconclusive, ATXN2 expr inh inconclusive
O=C(NC12CC3CC(CC(C3)C1)C2)N(Cc1ccccc1)Cc1ccncc1	DT40 TDP1 CPT 13µM, DT40 TDP1 no CPT 18µM
O=C(Nc1ccc(-c2csc(Nc3ccccc3)n2)cc1)c1cccc(C(F)(F)F)c1	DT40 TDP1 CPT 2.91µM, TGFb inhibitor inconclusive, DT40 TDP1 no CPT 4.11µM, ATXN viability inconclusive, ATXN2 expr inh inconclusive
O=C(c1ccc(Cl)cc1)N1CCN(c2ccnc3cc(Cl)ccc23)CC1	DT40 TDP1 CPT inconclusive, TGFb inhibitor inconclusive, DT40 TDP1 no CPT 13µM, ATXN2 expr inh inconclusive
CCOC(=O)C1(C)CCCCCN1C(=O)c1ccc(C(F)(F)F)nc1C (stereo unspecified)	DT40 TDP1 CPT inconclusive, DT40 TDP1 no CPT inconclusive
COc1cccc(OCC(O)CN2CCC(CN3C(=O)c4cccc5cccc(c45)C3=O)CC2)c1 (stereo unspecified)	DT40 TDP1 CPT 8.2µM, TGFb inhibitor inconclusive, DT40 TDP1 no CPT 7.3µM, ATXN viability inconclusive, ATXN2 expr inh inconclusive, HepG2 viability 14µM
COC(=O)C1=C(C)N(Cc2ccccc2)C(=NCCCCO)N[C@H]1CCc1ccccc1	DT40 TDP1 CPT inconclusive, TGFb inhibitor inconclusive, DT40 TDP1 no CPT 16µM, ATXN viability inconclusive
O=C(O)Cc1ccc(-c2ccccc2-c2ccccc2)cc1	DT40 TDP1 CPT 15µM, DT40 TDP1 no CPT 21µM
O=C(c1ccc(F)cc1)N1CCC(C(=O)N2CCN(S(=O)(=O)c3cccc(Cl)c3)CC2)CC1	DT40 TDP1 no CPT inconclusive
CC(=O)N1CCc2cc(NC(=O)C3(C)CCN3Cc3ccc(C(C)C)cc3)ccc21 (stereo unspecified)	DT40 TDP1 CPT inconclusive, TGFb inhibitor inconclusive, DT40 TDP1 no CPT inconclusive, ATXN viability inconclusive, ATXN2 expr inh inconclusive
Cc1ccc(C(=O)N2CC3(C(C)C)CN(C(=O)c4ccc(C)cc4)CC(C(C)C)(C2)C3=O)cc1	DT40 TDP1 CPT inconclusive, DT40 TDP1 no CPT 14.6µM, ATXN viability inconclusive
c1ccc(-c2nn3c(C4CCCCC4)nnc3s2)nc1	none
O=C(NCCC1=CCCCC1)C1CCN(S(=O)(=O)c2ccc(Br)s2)CC1	DT40 TDP1 CPT 21µM, DT40 TDP1 no CPT 21µM
COc1ccc(Cl)cc1C(=O)NCC(=O)OCc1ccccc1	none
COc1ccccc1NC(=O)CSc1ccc(-c2ccc(-n3cccn3)cc2)nn1	DT40 TDP1 CPT inconclusive, DT40 TDP1 no CPT 18µM
CCc1ccc(-c2cc3c(=O)n(CC(=O)NCCCN4CCC(Cc5ccccc5)CC4)nc(C)n3n2)cc1	DT40 TDP1 CPT inconclusive, DT40 TDP1 no CPT inconclusive (no result: ATXN2 expr inh)
Cc1cc(=O)[nH]c2nnc(SCc3c(F)cccc3Cl)n12	none (no result: ATXN viability, ATXN2 expr inh)
